Test results taken from PubChem BioAssay (NCI).
About 83,000 compounds went through this panel and 20% of them were active in at least one assay; those are over-represented in the sample as a whole.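 Each cell line was grown in a 96-well plate and treated with one concentration of compound for 48 hours. Values below 10 were considered active.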 Values without a mark were called inactive. The source made the active and inactive calls.

Tests used:
Assay in all cases: NCI-60 one-dose screen, 48 h (100 = growth as untreated, 0 = no growth, -100 = all killed)
[1] = test system: SR leukemia; settings: 10 µM unless noted
[2] = test system: OVCAR-8 ovarian; settings: 10 µM unless noted
[3] = test system: OVCAR-5 ovarian; settings: 10 µM unless noted
[4] = test system: OVCAR-4 ovarian; settings: 10 µM unless noted
[5] = test system: SK-OV-3 ovarian; settings: 10 µM unless noted
[6] = test system: IGROV1 ovarian; settings: 10 µM unless noted
[7] = test system: OVCAR-3 ovarian; settings: 10 µM unless noted
[8] = test system: HS 578T breast; settings: 10 µM
[9] = test system: NCI/ADR-RES ovarian; settings: 10 µM unless noted
[10] = test system: RPMI-8226 leukemia; settings: 10 µM unless noted

| Compound | growth [1] | growth [2] | growth [3] | growth [4] | growth [5] | growth [6] | growth [7] | growth [8] | growth [9] | growth [10] |
| --- | --- | --- | --- | --- | --- | --- | --- | --- | --- | --- |
| CCCC(=O)OCC1OC(n2cnc3c(=S)nc(N)[nH]c32)C(OC(=O)CCC)C1OC(=O)CCC (centres undefined) | 6.99% (active) | 6.16% (active) | 38.4% | 20.6% | 5.91% (active) | 51% | 6.47% (active) | 29.9% | 40.2% | – |
| CC(=Nc1ccccc1)C1=C(O)C(Cc2ccc(O)cc2)NC1=O (centres undefined) | -9.58% (active) | -53.5% (active) | 32.1% | 36.6% | 23% | 17.8% | -63.2% (active) | -27.2% (active) | -13.4% (active) | – |
| O=CC(OC(=O)c1ccccc1)C(OC(=O)c1ccccc1)C(COC(c1ccccc1)(c1ccccc1)c1ccccc1)OC(=O)c1ccccc1 (centres undefined) | -12.9% (active) | -17.6% (active) | 61% | 89.9% | 98.8% | -38.5% (active) | 21.4% | 51.8% | 92.8% | – |
| C#Cc1cccc(Nc2ncnc3cc4c(cc23)OCCOCCOCCO4)c1 | 53.5% | 53.9% | 60.4% | 63.2% | -17% (active) | 15.2% | 40.9% | – | 58.5% | 70% |
| Nc1cc2c(cc1Br)-c1c(C(=O)O)cccc1C2O (centres undefined) | 109% | 107% | 102% | 103% | 110% | 98.6% | 147% | 143% | 118% | – |
| O=C(Nc1ccc(C2=NCCCN2)cc1)c1ccc(C(=O)Nc2ccc(C3=NCCCN3)cc2)nc1 | 85.2% | 112% | 95.1% | 102% | 106% | 107% | 101% | -26.5% (active) | 102% | – |
| O=C(N/N=C/c1ccc(Cl)cc1)c1cc(-c2cc3ccccc3o2)nn1-c1ccccc1 | 87.9% | 93.7% | 101% | 87.3% | 94% | 65.9% | 106% | – | 93.4% | 47.6% |
| Nc1nc(N)c2cc(CNc3ccc(C(=O)NC(CC(=O)O)C(=O)O)cc3)ccc2n1 (centres undefined) | 13.8% | -13.2% (active) | 30.1% | 50.8% | 47.4% | 38.7% | 50.5% | -20.2% (active) | 17.3% | – |
| CCN1CCN(CCCN(C[C@H]2Cc3ccccc3CN2)[C@H]2CCCc3cccnc32)CC1 | 53.6% | 85.3% | 92.7% | 89.5% | 89.4% | 94.5% | 84.2% | – | 92.1% | 81.8% |
| Oc1ccc(/C=N/Nc2nnc(N/N=C/c3ccc(O)cc3O)c3ccccc23)c(O)c1 | -26.1% (active) | -60% (active) | 1.16% (active) | -9.22% (active) | -15.4% (active) | -2.51% (active) | -34.1% (active) | -76.8% (active) | -11.1% (active) | – |
| O=C(COc1ccc(/C=C2\Cc3ccc(Cl)cc3C2=O)cc1)Nc1nccs1 | 148% | – | 100% | 90% | 108% | – | 103% | – | 86.7% | 91.7% |
| Nc1nc(Nc2ccccc2)c(C=Nc2ccccc2)c(=O)[nH]1 | – | 85.2% | 90.7% | 94.8% | 86.3% | 48.5% | 110% | 87.5% | 91.9% | 94.8% |
| COc1cc(C2CC(c3ccc(Cl)cc3)=NN2c2ccc(Cl)cc2)cc(OC)c1OC (centres undefined) | 98.7% | 101% | 88.1% | 83.2% | 98.2% | 94.8% | – | – | 95.6% | 83.3% |
| CC(=Nc1ccccc1)C1=C(O)C(Cc2ccccc2)NC1=O (centres undefined) | -12% (active) | -50.4% (active) | 18.9% | 39.6% | 16.8% | 6.28% (active) | -42.4% (active) | -15.3% (active) | -8.97% (active) | – |
| Cc1nn(-c2ccccc2)c2c1N=c1s/c(=C\c3cn(-c4ccccc4)nc3-c3ccc(Cl)cc3)c(=O)n1C(C)N2 (centres undefined) | 123% | – | 101% | 93.2% | 102% | – | 109% | 87.8% | 97.8% | 49% |
| N#Cc1ccc(-n2nnc3ccccc32)cc1C#N | – | 99% | 110% | 110% | 98.8% | 104% | 101% | 105% | 101% | 101% |
| CC1CCC(n2cnc3c(Cl)ncnc32)O1 (centres undefined) | 104% | 91.4% | 93.9% | 104% | 98.6% | 61.7% | 97.1% | 88.1% | 101% | – |
| COc1cc(OC)c(C(=O)/C=C/c2cc3c(cc2OCc2ccccc2)OC(C)(C)CC3)cc1CC=C(C)C | 11.6% | 1.96% (active) | 64.7% | 44.7% | 78.6% | 66.5% | 19.2% | 69.6% | 51.9% | – |
| CCc1ccc(/C=C/c2ccc(O)c3ncccc23)[n+](C)c1 | 7.25% (active) | -12.1% (active) | 40.9% | 35.9% | 76.7% | 33.4% | -11.4% (active) | 23.1% | 73.4% | – |
| CCN(CC)CCNc1ccc(N=Nc2cnc3ccccc3c2)c2ccccc12 | -53.1% (active) | -90.1% (active) | -86.6% (active) | -25.3% (active) | -77.2% (active) | -92.8% (active) | -73.2% (active) | -73.9% (active) | -40% (active) | – |
| COC(=O)[C@@H](C)CNS(=O)(=O)N(c1cc(C(F)(F)F)cc(C(F)(F)F)c1)C1CCN(Cc2ccc(F)cc2)CC1 | 26.7% | 67.3% | 76.1% | 73.4% | 76.2% | 54.7% | 56.7% | 90.7% | 51% | – |
| O=C(COc1cccc(/C=C2\Cc3ccc(Cl)cc3C2=O)c1)Nc1nccs1 | 48% | – | 102% | 81.6% | 96% | – | 89.6% | 105% | 76.6% | 54.6% |
| CC(C)Nc1cc(-c2c[nH]c(C(=O)N[C@H](CO)c3cccc(Cl)c3)c2)c(Cl)cn1 | 23.9% | 35% | 19.5% | 42.2% | 23.3% | 18.4% | 75.9% | – | 47.9% | 21.8% |
| Nc1nc(=S)c2ncn(C3OC(COC(=O)c4ccc(Cl)cc4)C(OC(=O)c4ccc(Cl)cc4)C3OC(=O)c3ccc(Cl)cc3)c2[nH]1 (centres undefined) | 72.8% | 129% | 91.9% | 86.2% | 43.5% | 93.5% | 81% | -29% (active) | 103% | – |
| CCN(CC)CCN1C(=O)c2cccc3c(-c4ccc5c(c4)ncn5C4CCCCC4)ccc(c23)C1=O | -14% (active) | 25.9% | 36.4% | 32.9% | 21.2% | 28.4% | 44.8% | – | 21.8% | -33% (active) |
| CCOC(=O)c1sc(NC(=O)COc2ccc(/C=C3\Cc4ccc(Cl)cc4C3=O)cc2)nc1C | 103% | – | 111% | 112% | 110% | – | 113% | 116% | 93.9% | 96.1% |
| CC(=O)OCCC/C(=C\c1ccc2ccccc2c1)[N+](=O)[O-] | -33.8% (active) | -91.3% (active) | -93.2% (active) | 11.1% | 57.9% | -82.3% (active) | -96.6% (active) | – | -7.25% (active) | – |
| Clc1ccc(/C=C/c2cc(N3CCOCC3)c3cc(Cl)c(Cl)cc3n2)cc1 | 59.4% | 100% | 105% | 101% | 105% | 94.3% | – | 102% | 90.2% | -40.9% (active) |
| COc1c(OCCCN2CCOCC2)ccc2c3n(c(=NC(=O)c4cnc(N)nc4)nc12)CCN3 | 5.24% (active) | 15.7% | 14% | 7.97% (active) | -31.8% (active) | -22% (active) | 4.64% (active) | – | 22.7% | 11.3% |
